Here are results for 17 molecules from PubChem BioAssay.

The structures appear in SMILES notation. Values without a mark were called inactive.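 Rule for the calls: active = Her2 level under about 52% in both replicate screens, with viability over 70% of control (limit read from the data); inconclusive = Her2 under the limit in one screen only, or viability under 70%; inactive = Her2 level above the set limit.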

For this assay, the target named is Receptor tyrosine-protein kinase erbB-2 (Homo sapiens) (UniProt P04626). In words: reducers of endogenous Her2 protein level, primary screen, SKBR3 breast tumor cells, AlphaScreen, ATP viability (AID 461).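 Note: lower value means less Her2 protein in the cells.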 To be noted: 18-24 h, at 10 µM, hits give low values.
Sequence of Receptor tyrosine-protein kinase erbB-2 (Homo sapiens) (P04626 whole entry, looked up): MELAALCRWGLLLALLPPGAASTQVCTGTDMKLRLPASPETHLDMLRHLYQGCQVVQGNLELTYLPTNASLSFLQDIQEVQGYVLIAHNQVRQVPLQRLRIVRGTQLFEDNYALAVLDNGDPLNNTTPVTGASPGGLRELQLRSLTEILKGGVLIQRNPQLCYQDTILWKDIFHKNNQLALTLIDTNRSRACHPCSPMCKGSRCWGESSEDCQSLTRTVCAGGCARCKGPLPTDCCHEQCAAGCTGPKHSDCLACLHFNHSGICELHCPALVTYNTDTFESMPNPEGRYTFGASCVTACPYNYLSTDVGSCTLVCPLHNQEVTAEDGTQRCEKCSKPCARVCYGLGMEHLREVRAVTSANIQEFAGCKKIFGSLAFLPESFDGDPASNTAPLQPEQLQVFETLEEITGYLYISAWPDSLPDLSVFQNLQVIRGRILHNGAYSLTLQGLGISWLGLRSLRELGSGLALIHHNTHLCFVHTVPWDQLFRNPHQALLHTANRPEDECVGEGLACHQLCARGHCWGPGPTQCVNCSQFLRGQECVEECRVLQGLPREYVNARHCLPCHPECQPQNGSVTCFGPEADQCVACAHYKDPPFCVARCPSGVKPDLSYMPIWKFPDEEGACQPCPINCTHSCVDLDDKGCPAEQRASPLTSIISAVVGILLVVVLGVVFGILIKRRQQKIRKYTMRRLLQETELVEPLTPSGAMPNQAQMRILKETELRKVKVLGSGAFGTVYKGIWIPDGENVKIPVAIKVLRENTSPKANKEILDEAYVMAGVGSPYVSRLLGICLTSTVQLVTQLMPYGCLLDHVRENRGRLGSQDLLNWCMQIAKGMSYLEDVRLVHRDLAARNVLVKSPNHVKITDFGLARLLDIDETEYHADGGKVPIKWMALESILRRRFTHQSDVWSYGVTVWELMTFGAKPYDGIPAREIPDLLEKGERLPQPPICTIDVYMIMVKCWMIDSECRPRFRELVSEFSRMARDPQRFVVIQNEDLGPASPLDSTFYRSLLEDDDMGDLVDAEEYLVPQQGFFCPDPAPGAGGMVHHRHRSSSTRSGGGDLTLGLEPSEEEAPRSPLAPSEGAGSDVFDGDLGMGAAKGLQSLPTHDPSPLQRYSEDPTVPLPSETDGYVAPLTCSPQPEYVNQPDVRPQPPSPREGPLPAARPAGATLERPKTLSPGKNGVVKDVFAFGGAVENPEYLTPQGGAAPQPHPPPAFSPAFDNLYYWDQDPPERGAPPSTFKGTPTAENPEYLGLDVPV
Turning to `Cc1cccc(OCC(=O)N2CCN(C(=O)Cc3ccccc3)CC2)c1`, the Her2 level was 94%.
Consider `O=C1CC(c2cccnc2)c2cc3c(cc2N1)OCO3` (configuration not stated), for which the Her2 level is 108%.
Consider `CCc1nn(CC(=O)NCCCN2CCc3ccccc3C2)c(=O)c2cc3sccc3n12`, for which the Her2 level was 86.5%.
In the case of `Cc1ccc(-c2nc3cc(NC(=O)C(C)C)ccc3o2)cc1` it was 112%.
In the case of `CC(CC(=O)NC1CCSC1=O)c1ccccc1` (configuration not stated) it was 87.5%; in that of `COc1ccc(C2CC(c3ccc(OC)cc3)n3nc(N)nc3N2)cc1` (configuration not stated), 98%.
In the case of `COC(=O)COc1cccc(NC(=O)COc2ccccc2)c1` it was 122%; in that of `COc1ccc(OCCSc2nc3ccccc3n2CC(=O)O)cc1`, 108%.
Take `Cc1cccnc1-n1c(CCN2C(=O)c3ccccc3C2=O)nc2ccccc2c1=O`: the Her2 level is 106%.
Turning to `CC(=O)N(c1ccc(Br)cc1)C1C=CS(=O)(=O)C1` (configuration not stated), the Her2 level is 96%.
`Cc1ccccc1Cn1cc(/C=N/n2cnnc2)c2ccccc21`: the Her2 level is 99.5%.
As to `CCOC(=O)N1CCN(c2cc(=O)n(-c3ccccc3Cl)c(=O)[nH]2)CC1`, the Her2 level was 124%.
With `CCCCN(C)Cc1c(O)ccc2c(-c3ccccc3)cc(=O)oc12`, the Her2 level was 102%.
For the molecule `CCCCn1c(CN2CCN(c3ccc(F)cc3)CC2)nc2c1c(=O)n(C)c(=O)n2C`, the Her2 level was 93%.
The figure for `CCn1c(SCC(=O)Nc2cccc(C)c2)nc2c(c1=O)SC(C)C2` (configuration not stated) is 88%; for `COc1cccc(C2CC(c3ccc(C)cc3)n3nc(N)nc3N2)c1` (configuration not stated) it is 112%.
With `Cc1cc(C)cc(N(CC(=O)Nc2cccc(C)n2)S(=O)(=O)c2c(C)noc2C)c1`, the Her2 level was 97%.
